Measurements published in the supplement of paper PMC6555819.

Assays:
Assay in all cases: PBM binding z-score (relative to random genomic background probes); higher = stronger binding; sequences stand for … in GC…GCGATTGACAGCGTAGAATGAAGG
[1] = test system: FXR:RXRa (NR concentration 270 nM, RXRa partner concentration 90 nM)
In short: (§1)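 Antibodies against each partner of ligand-free nuclear receptor dimers (one per run) detected binding on custom Agilent 4×180K protein-binding microarrays after 1 h incubation. The double-stranded probes had 34-nt variable regions carrying direct-repeat seeds, single-nucleotide variants, half-site ablations and random human genomic background sequences. Binding z-scores, from regression-normalized fluorescence, use the random background probes as reference.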

[2] = test system: LXRa:RXRa (NR concentration 270 nM, RXRa partner concentration 90 nM)
In short: as §1

[3] = test system: LXRa homodimer (NR concentration 270 nM)
In short: as §1

[4] = test system: LXRb:RXRa (NR concentration 270 nM, RXRa partner concentration 90 nM)
In short: as §1

[5] = test system: LXRb homodimer (NR concentration 270 nM)
In short: as §1

[6] = test system: PPARa:RXRa (NR concentration 270 nM, RXRa partner concentration 90 nM)
In short: as §1

[7] = test system: PPARg:RXRa (NR concentration 180 nM, RXRa partner concentration 90 nM)
In short: as §1

[8] = test system: PPARg:RXRa 270nM:90nM, anti-RXR (NR concentration 270 nM, RXRa partner concentration 90 nM)
In short: as §1

[9] = test system: PPARg:RXRa 30nM:10nM, anti-RXR (NR concentration 30 nM, RXRa partner concentration 10 nM)
In short: as §1

[10] = test system: PPARg:RXRa 90nM:30nM, anti-RXR (NR concentration 90 nM, RXRa partner concentration 30 nM)
In short: as §1

[11] = test system: PPARg:RXRa DBDmut IVT, anti-RXR (DBD mutation: RXRa K156A/R161A, NR concentration 270 nM, RXRa partner concentration 90 nM)
In short: as §1

[12] = test system: PPARg:RXRa IVT, anti-PPARg (NR concentration 270 nM, RXRa partner concentration 90 nM)
In short: as §1

[13] = test system: PPARg DBDmut:RXRa IVT, anti-PPARg (DBD mutation: PPARg1 K132A/R137A, NR concentration 270 nM, RXRa partner concentration 90 nM)
In short: as §1

[14] = test system: PPARg DBDmut IVT, anti-PPARg (DBD mutation: PPARg1 K132A/R137A, NR concentration 270 nM)
In short: as §1

[15] = test system: PPARg homodimer (NR concentration 180 nM)
In short: as §1

[16] = test system: PXR:RXRa (NR concentration 270 nM, RXRa partner concentration 90 nM)
In short: as §1

[17] = test system: PXR homodimer (NR concentration 270 nM)
In short: as §1

[18] = test system: RARa:RXR (NR concentration 270 nM, RXRa partner concentration 90 nM)
In short: as §1

[19] = test system: RARa homodimer (NR concentration 270 nM)
In short: as §1

[20] = test system: RARb:RXRa (NR concentration 270 nM, RXRa partner concentration 90 nM)
In short: as §1

| Sequence | PBM binding z-score [1] | PBM binding z-score [2] | PBM binding z-score [3] | PBM binding z-score [4] | PBM binding z-score [5] | PBM binding z-score [6] | PBM binding z-score [7] | PBM binding z-score [8] | PBM binding z-score [9] | PBM binding z-score [10] | PBM binding z-score [11] | PBM binding z-score [12] | PBM binding z-score [13] | PBM binding z-score [14] | PBM binding z-score [15] | PBM binding z-score [16] | PBM binding z-score [17] | PBM binding z-score [18] | PBM binding z-score [19] | PBM binding z-score [20] |
| --- | --- | --- | --- | --- | --- | --- | --- | --- | --- | --- | --- | --- | --- | --- | --- | --- | --- | --- | --- | --- |
| ATATGTAGGTAATCGGGTCATTCAGTTTGCGCAT | 1.83 | 1.79 | 0.62 | 2.26 | 0.648 | 4.67 | 6.27 | 5.56 | 3.33 | 4.77 | 7.17 | 7.38 | 2.95 | 2.04 | 1.76 | 2.84 | 6.06 | 2.79 | 1.35 | 1.6 |
| TCTGGTAGATCAACAGGAGGTTAAGAAAGATCGA | 0.3 | 1.04 | 0.187 | 0.782 | -0.582 | 1.24 | -0.00962 | 1.19 | 2.17 | 1.82 | 0.912 | 0.0177 | 0.166 | -0.137 | 0.335 | 0.736 | -0.172 | 1.06 | -0.145 | 0.269 |
| ATCTCTAGGTAATAGTTCAGTGAATCCCGAGGAT | 0.178 | 0.499 | 0.496 | 0.482 | 0.778 | 3.1 | 5.39 | 6.33 | 5.08 | 6.63 | 2.36 | 2.79 | 1.15 | 2.02 | 1.07 | 0.458 | 0.386 | 0.192 | 1.4 | 1.16 |
| CAAACTAGGTCACGAAAGGTCAAAGACGAATGAC | 7.6 | 8.07 | 7.51 | 7.29 | 2.75 | 6.72 | 10.4 | 8.57 | 8.01 | 8.93 | 8.52 | 9.24 | 4.91 | 4.77 | 6.85 | 7.05 | 2.93 | 7.89 | 4.46 | 5.69 |
| CTCGAAAGGTTGGTTGAGGTGAGTATACGGATAA | 1.15 | 0.487 | -0.0312 | 0.38 | -0.269 | 0.843 | -0.0296 | 0.107 | 0.0087 | 0.291 | -0.057 | 0.667 | -0.538 | -0.309 | 0.774 | 1.11 | 0.376 | 1.09 | 0.368 | 1.17 |
| CGAAGTAGGTCATTGACAGGACAGTGAATAGTAA | 4.75 | 3.56 | 0.791 | 2.6 | 0.392 | 5.05 | 7.92 | 6.67 | 4.6 | 6.57 | 8.42 | 8.66 | 3.43 | 2.58 | 2.08 | 2.16 | 0.395 | 2.66 | 0.16 | 3.58 |
| CGAACTAGGTCATCCAGGGCAGTGAATACATTGA | 4.8 | 3.06 | 0.45 | 2.11 | -0.0808 | 5.08 | 7.91 | 6.54 | 4.15 | 5.95 | 8.06 | 8.48 | 5.35 | 1.78 | 2.66 | 2.66 | 1.95 | 2.47 | 0.454 | 4.29 |
| CGAACTAGGTCATTAACAGGACAGTGAATAGTAA | 3.27 | 2.59 | 0.8 | 1.88 | -0.0794 | 4.12 | 7.01 | 5.93 | 3.43 | 5.45 | 8.02 | 7.96 | 3.04 | 1.69 | 2.06 | 1.28 | 0.557 | 1.97 | 0.792 | 3.27 |
| TCTTGTAGAGCAACAGGAGGTTAAGAAAGATCGA | 0.207 | 0.661 | -0.177 | 0.486 | -0.586 | 1.12 | -0.0991 | 0.587 | 1.4 | 0.921 | 1.98 | 1.27 | 0.588 | 0.0668 | -0.265 | 0.413 | -0.46 | 0.506 | -0.541 | 0.184 |
| CCACACAGGTGAGAAGGTAACTCAGCCTCGATTA | 0.187 | 0.0665 | 0.368 | 0.214 | -0.197 | 0.855 | 0.76 | 0.577 | -0.223 | 0.451 | 1.42 | 0.872 | -0.137 | -0.56 | 1.35 | 0.0866 | 0.0622 | 0.524 | 0.47 | 0.709 |
| CCTTGTTGGTCAGGAGGTCACACACCGGATATGA | 3.65 | 3.45 | 2.55 | 3.64 | 0.947 | 4.07 | 3.37 | 3.8 | 1.66 | 2.83 | 1.61 | 3.58 | 0.862 | 0.471 | 2.86 | 4.22 | 1.27 | 4.37 | 1.82 | 3.85 |
| GGAACGAGGGCATTTGAGTTGATAGCATGGCGAT | 1.31 | 1.6 | -0.156 | 0.482 | -0.207 | 1.65 | 0.939 | 0.641 | -0.0141 | 0.257 | 2.97 | 2.01 | -0.643 | -0.444 | 0.183 | 4 | 2.08 | 0.869 | -0.446 | 1.96 |
| TCTTGTAGATCAACAGGAGGTTAAGAACGATCGA | 0.185 | 0.857 | 0.191 | 0.748 | -0.245 | 1.36 | 0.136 | 1.3 | 2.75 | 1.81 | 1.71 | 0.594 | 0.843 | 0.593 | 0.264 | 0.722 | -0.175 | 0.889 | 0.0224 | 0.446 |
| GCTAGCAGGCCATTTTGGTCACTCAATGACGGGC | -0.64 | -0.754 | -1.03 | -0.967 | -0.971 | -0.67 | 0.24 | -0.925 | -0.857 | -0.861 | 0.582 | -0.122 | -1.08 | -1.4 | -1.14 | -0.775 | -0.836 | -0.995 | -1.3 | 0.0531 |
